PubChem BioAssay
Active and inactive are the calls of the source.

Key:
[1] = compounds binding Alexa647 anti-His antibody – biochemical, small-molecule microarray, 635 nm fluorescence, artefact control for SMM control protein annotation, primary screen (AID 1128); details: higher = more signal;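 also: score merges feature fluorescence with signal-to-noise for each printed compound spot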
[2] = tested on: Human papillomavirus type 1a E7 protein (residues 1-88); assay: HPV1a E7 small-molecule binders, primary screen, biochemical, small-molecule microarray, residues 1-88, 635 nm (AID 1129); details: small-molecule microarray binding, fluorescence 635 nm; higher = more signal
[3] = target: Focal adhesion kinase 1 (Homo sapiens) (UniProt Q05397); assay: PTK2 protein binding on printed compound slides – biochemical, small-molecule microarray, 635/667 nm fluorescence, BSA, DTT, primary screen (AID 1130); details: 635 nm fluorescence, higher = more signal;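 also: composite of spot emission at 667 nm and signal to noise over triplicate slides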
Focal adhesion kinase 1 (Homo sapiens), sequence (Q05397 whole entry, looked up): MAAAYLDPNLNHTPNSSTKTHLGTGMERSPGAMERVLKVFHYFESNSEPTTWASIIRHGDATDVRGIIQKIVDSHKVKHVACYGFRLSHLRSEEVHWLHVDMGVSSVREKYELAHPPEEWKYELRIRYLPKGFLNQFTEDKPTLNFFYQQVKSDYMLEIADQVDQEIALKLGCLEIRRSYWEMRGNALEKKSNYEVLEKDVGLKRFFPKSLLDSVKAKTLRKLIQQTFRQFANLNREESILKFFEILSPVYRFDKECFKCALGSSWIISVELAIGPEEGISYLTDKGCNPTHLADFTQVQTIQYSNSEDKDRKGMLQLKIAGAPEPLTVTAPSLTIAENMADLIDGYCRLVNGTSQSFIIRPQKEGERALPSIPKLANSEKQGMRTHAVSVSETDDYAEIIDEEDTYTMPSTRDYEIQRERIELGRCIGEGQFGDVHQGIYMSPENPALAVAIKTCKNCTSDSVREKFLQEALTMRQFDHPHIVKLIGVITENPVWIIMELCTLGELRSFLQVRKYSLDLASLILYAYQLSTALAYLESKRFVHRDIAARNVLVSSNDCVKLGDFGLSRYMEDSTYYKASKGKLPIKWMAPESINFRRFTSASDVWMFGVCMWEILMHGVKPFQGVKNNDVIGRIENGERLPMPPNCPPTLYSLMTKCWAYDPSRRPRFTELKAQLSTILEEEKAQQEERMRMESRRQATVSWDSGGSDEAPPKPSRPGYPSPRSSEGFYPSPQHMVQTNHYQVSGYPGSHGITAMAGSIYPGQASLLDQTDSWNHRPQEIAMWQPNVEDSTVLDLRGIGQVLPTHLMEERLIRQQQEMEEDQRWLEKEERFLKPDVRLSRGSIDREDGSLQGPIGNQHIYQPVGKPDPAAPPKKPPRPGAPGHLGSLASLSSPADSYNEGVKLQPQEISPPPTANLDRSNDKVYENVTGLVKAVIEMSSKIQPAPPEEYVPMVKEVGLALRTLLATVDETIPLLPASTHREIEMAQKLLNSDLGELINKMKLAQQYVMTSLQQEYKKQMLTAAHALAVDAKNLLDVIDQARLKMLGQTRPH

[4] = tested on: Fibrinogen (Alexa647-labelled); assay: Alexa647-fibrinogen binding to printed small molecules – biochemical, small-molecule microarray, 635/667 nm fluorescence, artefact control for SMM control-protein annotation, profiling panel (AID 1131); details: fibrinogen-A647 binding fluorescence, higher = more signal;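 also: z-score merges 667 nm fluorescence with per-spot signal-to-noise over triplicate slides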
[5] = target: Follistatin (Homo sapiens) (UniProt P19883); assay: FST protein binding to printed compounds – biochemical, small-molecule microarray, 635/667 nm fluorescence, primary screen (AID 1132); details: 635 nm fluorescence, higher = more signal
Follistatin (Homo sapiens), sequence (P19883 whole entry, looked up): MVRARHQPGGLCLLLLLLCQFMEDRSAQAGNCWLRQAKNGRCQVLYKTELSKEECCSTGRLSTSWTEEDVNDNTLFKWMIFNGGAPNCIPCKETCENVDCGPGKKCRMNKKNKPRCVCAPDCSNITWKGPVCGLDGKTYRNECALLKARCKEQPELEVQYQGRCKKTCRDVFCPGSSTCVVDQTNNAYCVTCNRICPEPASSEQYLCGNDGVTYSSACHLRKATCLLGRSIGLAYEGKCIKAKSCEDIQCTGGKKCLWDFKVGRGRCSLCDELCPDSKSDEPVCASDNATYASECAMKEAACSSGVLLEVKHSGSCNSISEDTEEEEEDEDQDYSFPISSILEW

[6] = target: Fibroblast growth factor 2 (Homo sapiens) (UniProt P09038); assay: basic fibroblast growth factor binding to printed compounds – biochemical, small-molecule microarray, 635/667 nm fluorescence, primary screen (AID 1133); details: FGF2, fluorescence 635/667, higher = more signal
Fibroblast growth factor 2 (Homo sapiens), sequence (P09038 whole entry, looked up): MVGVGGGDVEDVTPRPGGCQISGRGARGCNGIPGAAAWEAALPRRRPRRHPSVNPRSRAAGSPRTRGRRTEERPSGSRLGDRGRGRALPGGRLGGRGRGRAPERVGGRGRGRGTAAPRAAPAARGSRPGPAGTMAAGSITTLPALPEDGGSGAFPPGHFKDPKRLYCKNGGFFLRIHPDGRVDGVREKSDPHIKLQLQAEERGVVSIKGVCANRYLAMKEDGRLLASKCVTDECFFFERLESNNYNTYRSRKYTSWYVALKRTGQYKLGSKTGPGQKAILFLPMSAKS

[7] = JC-1 mitochondrial potential readout, lung cancer cells – cell-based, A549, JC-1 fluorescence, basal, 24 h, 100 nL, profiling panel (AID 1138); details: higher = more signal;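 also: A549 lung adenocarcinoma cells under basal conditions with no added stimulus; test concentration not given here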
Lefty1 = Lefty1 protein binding to printed compounds – biochemical, small-molecule microarray, 635/667 nm fluorescence, primary screen (AID 1139); details: fluorescence 635/667, higher = more signal
[8] = tested on: wheat germ agglutinin (Triticum aestivum), Alexa647-labelled; assay: Alexa647-WGA lectin binding to printed small molecules – biochemical, small-molecule microarray, 635/667 nm fluorescence, artefact control for SMM control-protein annotation, profiling panel (AID 1140); details: WGA-A647 binding, 635 nm fluorescence, higher = more signal;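 also: score merges 667 nm feature emission with signal to noise over triplicate slides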
[9] = target: Luciferin 4-monooxygenase (Photinus pyralis) (UniProt P08659); assay: inhibition of purified Photinus pyralis luciferase – biochemical, luminescence, purified enzyme, 2006 set, primary screen (AID 1141); details: purified firefly luciferase, SteadyGlo luminescence, 30 min; higher = more signal, called active from +8 up or from −8 down;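 also: cell-free assay with purified firefly luciferase at 100 ng per well in PBS; test concentration not given here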
Luciferin 4-monooxygenase (Photinus pyralis), sequence (P08659 whole entry, looked up): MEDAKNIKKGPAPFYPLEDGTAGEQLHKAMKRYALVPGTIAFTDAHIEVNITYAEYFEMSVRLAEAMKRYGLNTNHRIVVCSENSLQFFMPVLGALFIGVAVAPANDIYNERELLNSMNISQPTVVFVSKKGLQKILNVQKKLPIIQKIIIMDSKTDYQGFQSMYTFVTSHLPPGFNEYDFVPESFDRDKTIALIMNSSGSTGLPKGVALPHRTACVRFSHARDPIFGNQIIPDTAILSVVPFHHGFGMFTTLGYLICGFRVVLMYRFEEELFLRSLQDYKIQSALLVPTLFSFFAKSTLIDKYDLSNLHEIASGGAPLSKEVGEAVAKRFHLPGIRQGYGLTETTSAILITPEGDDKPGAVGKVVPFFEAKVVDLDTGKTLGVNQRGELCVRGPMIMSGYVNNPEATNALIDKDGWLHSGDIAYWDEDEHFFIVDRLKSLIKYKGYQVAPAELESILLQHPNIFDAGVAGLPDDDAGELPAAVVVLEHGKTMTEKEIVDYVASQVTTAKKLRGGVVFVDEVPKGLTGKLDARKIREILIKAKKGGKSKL

Compound	composite z-score [1]	composite z-score [2]	composite z-score [3]	composite z-score [4]	composite z-score [5]	composite z-score [6]	z-score [7]	composite z-score (Lefty1)	composite z-score [8]	z-score [9]
CCOC(=O)C1=CC[C@@H](c2ccccc2)N(S(=O)(=O)c2ccc(C)cc2)[C@H]1c1ccc(CC)cc1	1.09	1.18	0.761	0.966	0.352	0.286	2.58	0.245	0.758	1.46 (inactive)
O[C@@H](Cc1ccccc1)[C@@H](/C=C/C1CC1)NCc1cccc(Cl)c1	0.183	-0.431	0.314	-1.7	-1.4	-1.99	-0.164	-0.717	0.204	0.585 (inactive)
COc1ccc([Si](C)(C)[C@H]2[C@H](CCO)O[C@@]3(C(=O)N(Cc4ccccc4)c4ccc(N5CCCCC5=O)cc43)[C@@H]2C)cc1	1.49	0.435	0.208	0.94	1.28	1.28	2.23	0.628	0.768	-1.08 (inactive)
O=C(NCc1ccccc1)[C@@H]1c2ccccc2C(=O)N(C2Cc3ccccc3C2)[C@H]1c1ccc(CO)cc1	0.526	1.17	0.166	0.299	0.957	0.892	0.353	0.459	1.1	0.111 (inactive)
[N-]=[N+]=Nc1ccccc1C[C@]1(C(=O)NCC(O)CO)N=C(c2ccc(OCCCO)cc2)O[C@H]1c1ccccc1 (stereo not given in full)	1.91	1.03	0.0141	0.942	0.497	-0.839	0.0609	-0.492	0.606	-1.78 (inactive)
CCCCN1CC=CC23O[C@@H]4C=CCOC(=O)[C@@H]4[C@H]2C(=O)N(CCCCCCO)[C@@H]3C1=O (stereo not given in full)	-0.818	-0.544	0.717	-2.1	-1.55	-0.802	0.00246	-1.25	-1.24	-0.419 (inactive)
O=C1OCC=C[C@H]2OC34C=CCN(CCN5CCOCC5)C(=O)[C@H]3N(CCO)C(=O)[C@@H]4[C@@H]12 (stereo not given in full)	0.15	-0.204	-0.133	0.368	0.597	-0.219	0.587	1.41	0.0315	-0.602 (inactive)
COCCOC(=O)N1C(=O)[C@@]2(c3cc(C#CC4(O)CCCCCC4)ccc31)[C@H](C(=O)Nc1nc3ccccc3s1)[C@H]1C(=O)O[C@H](c3ccccc3)[C@H](c3ccccc3)N1[C@@H]2c1ccccc1OCCO	2.46	1.2	0.823	0.981	1.01	1.37	-1.13	0.581	1.08	-3.04 (inactive)
COCCCNC(=O)[C@@H]1c2ccccc2C(=O)N(Cc2ccccc2)[C@H]1c1ccc(CO)cc1	1.67	1.01	-0.174	0.185	0.928	0.594	1.29	0.206	0.31	0.519 (inactive)
COC(=O)[C@]1(Cc2ccccc2)N=C(c2ccc(OCCCO)cc2)O[C@@H]1c1ccccc1N=[N+]=[N-]	1.15	1.2	0.442	0.863	1.36	1.29	-1.24	0.83	0.464	-4.8 (inactive)
C=CCNC(=O)[C@H]1[C@@H]2C(=O)O[C@@H](c3ccccc3)[C@@H](c3ccccc3)N2[C@@H](c2ccc(O)cc2)[C@]12C(=O)Nc1ccc(C#CCCO)cc12	-0.0591	-0.338	0.459	-0.297	0.265	-0.869	0.0152	0.358	-0.48	0.361 (inactive)
O=C1OCCC=C[C@H]2OC34C=CCN(CCN5CCOCC5)C(=O)[C@H]3N(CCCCCO)C(=O)[C@@H]4C12 (stereo not given in full)	-0.166	0.56	0.398	0.709	-0.211	-0.363	0.791	-0.301	0.615	-0.956 (inactive)
CS(=O)(=O)CCOC(=O)C1=CC(CCCO)=CC(C2CC2)N(Cc2cc3c(cc2Br)OCO3)C=C1C(=O)OCCS(C)(=O)=O (stereo not given)	1.97	0.419	-0.0438	1.01	1.18	0.198	1.29	0.477	1.15	-0.395 (inactive)
C=CCOC(=O)[C@H]1[C@@H]2C(=O)O[C@@H](c3ccccc3)[C@@H](c3ccccc3)N2[C@@H](c2ccc(OCCOC(=O)[C@H]3C[C@H]4C(=O)N[C@@H](CCCCN(C)C)C(=O)N4[C@H]3c3cccc(OCCO)c3)cc2)[C@]12C(=O)Nc1ccc(I)cc12	0.977	1.18	0.205	0.571	1.35	1.36	-1.66	1.6	0.705	-0.49 (inactive)
COc1ccccc1CN1C(=O)c2ccccc2[C@@]2(Cc3ccccc3N(CCCN(C)C)C2=O)[C@@H]1c1ccc(CO)cc1	0.583	-0.984	-0.0228	0.253	1.2	0.459	-0.202	0.647	-0.331	-0.278 (inactive)
COc1ccc(-c2cc3c(c(Cc4ccccc4)n2)[Si](C(C)C)(C(C)C)OC3)cn1	-0.356	-0.875	-0.0985	-0.827	-0.108	-0.328	-0.687	-0.0455	-0.351	0.892 (inactive)
COCCOC(=O)N1C(=O)[C@@]2(c3cc(C#CCCO)ccc31)[C@H](c1ccc(OCCO)cc1)N1[C@H](c3ccccc3)[C@H](c3ccccc3)OC(=O)[C@H]1[C@@H]2C(N)=O	1.3	1.2	0.711	0.837	1.04	0.752	-0.212	0.496	0.694	-1.77 (inactive)

Compound	composite z-score [1]	composite z-score [2]	composite z-score [3]	composite z-score [4]	composite z-score [5]	composite z-score [6]	z-score [7]	composite z-score (Lefty1)	composite z-score [8]	z-score [9]
CCCCN1CC=CC23O[C@@H]4/C=C\CCCOC(=O)C4[C@H]2C(=O)N(CCCO)[C@@H]3C1=O (stereo not given in full)	2.36	-0.43	-0.226	-1.73	-0.98	-0.251	0.259	-0.0249	-0.151	0.633 (inactive)
COC(=O)c1c2oc(c1C(=O)OC)C(=O)N[C@@H](C(C)C)Cn1cc(nn1)C1(CCCCC1)NC(=O)N[C@H](CO)CC2	0.591	-0.159	-0.0947	0.209	0.515	1.58	2.2	0.102	0.0969	-1.3 (inactive)
COC(=O)[C@@]1(Cc2ccc(OC)cc2)[C@H]2c3cc(C(=O)N4CCCC4)n(CCc4ccc(O)c(O)c4)c3C[C@H]2CN1C(=O)c1ccccc1	2.44	1.17	0.384	0.421	0.442	-0.736	-0.72	-0.958	1.22	-7.43 (inactive)
O=C1[C@H]2C=C(Br)[C@H](C[C@@H]2OCCCCCCO)[C@@]12CO2	-0.847	-1.57	-0.191	-1.94	-0.266	0.263	-0.363	-0.406	-2.03	0.364 (inactive)
O=C1O[C@H](c2ccccc2)[C@H](c2ccccc2)N2[C@H]1[C@@H](C(=O)NC[C@H](O)c1ccccc1)[C@]1(C(=O)Nc3ccccc31)[C@H]2c1ccc(O)cc1	0.885	0.973	0.223	0.141	1.22	1.71	-0.236	0.947	0.39	0.363 (inactive)
C#CCN(C/C=C/c1ccccc1)[C@H](CO)c1ccccc1	-0.429	0.168	-0.0352	-0.213	0.495	0.444	-1.38	0.968	0.241	0.616 (inactive)
CCOC(=O)C[C@H]1[C@H](OC(=O)c2ccc(C(=O)c3ccccc3)cc2)[C@@H](NC(=O)c2ccccc2)c2cc(OCCCO)ccc2N1C(=O)c1ccccc1	0.0654	0.321	0.775	0.704	0.64	0.752	0.697	0.802	0.405	0.685 (inactive)
CN1CCC(CCCO)=CC1c1cccs1 (stereo not given)	-0.321	-0.902	-0.698	0.0141	-0.0163	0.184	0.391	0.118	-0.485	0.0421 (inactive)
COCC(=C=CC[C@H](O)c1ccccc1OCCO)CCO	-0.69	0.268	0.432	0.869	0.992	1.11	0.417	1.15	1.14	0.109 (inactive)
[N-]=[N+]=NCc1ccccc1[C@@H]1OC(c2ccc(OCCCO)cc2)=N[C@]1(CCS(=O)(=O)c1ccccc1)C(N)=O	3.49	1.27	1.21	0.973	1.44	1.83	-0.528	0.616	1.09	-2.98 (inactive)
COC(=O)c1c(CC[C@@H](CO)NC(=O)N[C@@H](Cc2ccccc2)Cn2cc(-c3ccccn3)nn2)oc(C(=O)N2CCOCC2)c1C(=O)OC	-0.241	-0.341	0.384	-0.405	0.57	-0.129	-0.187	0.795	0	1.1 (inactive)
CN(C)CCCCNC(=O)[C@@H]1C[C@@H]2C(=O)N[C@@H](CCCCN)C(=O)N2[C@@H]1c1ccc(O)cc1	0.253	-0.0102	-0.0748	0.223	1.34	1.68	-1.38	0.896	0.857	-0.0213 (inactive)
C=CCC(OC(C)=O)[C@@H]1[C@@H](N(Cc2ccc(-c3cccc(C(F)(F)F)c3)o2)C(=O)c2cccc3ccccc23)c2cc(OCCCO)ccc2N1C(=O)Cc1ccc2ccccc2c1 (stereo not given in full)	0.383	-0.688	0.172	0.702	0.37	-0.129	-0.65	-0.0051	0.178	0.335 (inactive)
O=C1OCCC=C[C@H]2OC34C=CCN(c5ccc(Cl)cc5)C(=O)[C@H]3N(CCCO)C(=O)[C@@H]4C12 (stereo not given in full)	-0.598	-1.88	-0.22	-0.867	-0.0633	-0.584	0.0491	0.196	-0.0198	-0.352 (inactive)
CCCCCCc1nc(-c2ccc(-c3ccc(Cl)c(Cl)c3)o2)cc2c1[Si](C(C)C)(C(C)C)O[C@H]2c1ccccc1	-0.403	-0.73	-0.132	-1.34	-0.348	-0.434	-0.859	0.0259	1.04	0.712 (inactive)
COCCOC(=O)N1C(=O)[C@@]2(c3cc(C#CC4(O)CCCCCC4)ccc31)[C@H](C(=O)Nc1nc3ccccc3s1)[C@H]1C(=O)O[C@H](c3ccccc3)[C@H](c3ccccc3)N1[C@@H]2c1ccc(OCCO)cc1	0.553	1.16	-0.0405	0.801	1.12	1.58	-2.51	1.22	0.924	-3.29 (inactive)
